The supplement of paper PMC11738630

Tested on: Salmonella enterica serovar Typhimurium 14028s
Experiment: approximate change in surviving CFU after surface colonization relative to water-only control (log10 CFU/mL change); higher = more surviving bacteria (less inhibition of surface colonization)
Conditions: not stated (Biolog proprietary concentration), surface: plastic 96-well plate, 20-24 h at 25 °C

Structure (SMILES): NCC(=O)N1CCC[C@H]1C(=O)O [Glycyl-L-Proline]
- approximate change in surviving CFU (log10) (Biolog plate: PM1, Biolog well: H1): 0.58

Structure (SMILES): OCC1(O)OC[C@@H](O)[C@@H](O)[C@H]1O (stereo partly drawn) [D-Psicose]
- approximate change in surviving CFU (log10) (Biolog plate: PM1, Biolog well: H5): 1.35

Structure (SMILES): CC(=O)C(=O)O [Pyruvic Acid]
- approximate change in surviving CFU (log10) (Biolog plate: PM1, Biolog well: H8): -0.494

Structure (SMILES): OC[C@H]1O[C@@H](O[C@H]2[C@H](O)[C@@H](O)[C@H](O[C@H]3[C@H](O)[C@H](O)[C@H](O[C@@H]4[C@H](O)[C@H](O)[C@H](O)O[C@@H]4CO)O[C@@H]3CO)O[C@@H]2CO)[C@@H](O)[C@@H](O)[C@@H]1O [Mannan]
- approximate change in surviving CFU (log10) (Biolog plate: PM2, Biolog well: A11): 0.837

Structure (SMILES): OC[C@H]1O[C@@H](Oc2ccc(O)cc2)[C@H](O)[C@@H](O)[C@@H]1O [Arbutin]
- approximate change in surviving CFU (log10) (Biolog plate: PM2, Biolog well: B8): 1.29

Structure (SMILES): OC[C@@H]1OC(O)[C@@H](O)[C@H](O)[C@H]1O (stereo partly drawn) [L-Glucose]
- approximate change in surviving CFU (log10) (Biolog plate: PM2, Biolog well: C2): 1.22

Structure (SMILES): OC[C@@H](O)[C@@H](O[C@@H]1O[C@H](CO)[C@H](O)[C@H](O)[C@H]1O)[C@H](O)[C@@H](O)CO [Lactitol]
- approximate change in surviving CFU (log10) (Biolog plate: PM2, Biolog well: C3): 1.05

Structure (SMILES): OC[C@@H](O)[C@@H](O[C@H]1O[C@H](CO)[C@@H](O)[C@H](O)[C@H]1O)[C@H](O)[C@@H](O)CO [Maltitol]
- approximate change in surviving CFU (log10) (Biolog plate: PM2, Biolog well: C5): 1.37

Structure (SMILES): O=C(CO)[C@@H](O[C@H]1O[C@H](CO)[C@@H](O)[C@H](O)[C@H]1O)[C@H](O)[C@H](O)CO [Turanose]
- approximate change in surviving CFU (log10) (Biolog plate: PM2, Biolog well: D7): 0.88

Structure (SMILES): CC(=O)N[C@@H](CO)[C@@H](O)[C@H](O)[C@H](O)CO [N-Acetyl-D-Glucosaminitol]
- approximate change in surviving CFU (log10) (Biolog plate: PM2, Biolog well: D9): 0.944

Structure (SMILES): O=C(O)C(=O)O [Oxalic Acid]
- approximate change in surviving CFU (log10) (Biolog plate: PM2, Biolog well: F4): 0.429

Structure (SMILES): NC(=O)CCC(=O)O [Succinamic Acid]
- approximate change in surviving CFU (log10) (Biolog plate: PM2, Biolog well: F10): 0.73

Structure (SMILES): O=C(O)[C@H](O)[C@@H](O)C(=O)O [L-Tartaric Acid]
- approximate change in surviving CFU (log10) (Biolog plate: PM2, Biolog well: F12): 0.687

Structure (SMILES): CC(=O)C(C)=O [2,3-Butanedione]
- approximate change in surviving CFU (log10) (Biolog plate: PM2, Biolog well: H11): -1.61

Structure (SMILES): O=C(O)CC[C@@H](C(=O)O)N1C(=O)c2ccccc2C1=O [N-Phthaloyl-L-Glutamic Acid]
- approximate change in surviving CFU (log10) (Biolog plate: PM3, Biolog well: D2): -0.343

Structure (SMILES): NCCCCN=C(N)N [Agmatine]
- approximate change in surviving CFU (log10) (Biolog plate: PM3, Biolog well: D12): -0.193

Structure (SMILES): Nc1ccn([C@@H]2O[C@H](CO)[C@@H](O)[C@H]2O)c(=O)n1 [Cytidine]
- approximate change in surviving CFU (log10) (Biolog plate: PM3, Biolog well: F4): 0.386

Structure (SMILES): Cc1c[nH]c(=O)[nH]c1=O [Thymine]
- approximate change in surviving CFU (log10) (Biolog plate: PM3, Biolog well: F8): -0.58

Structure (SMILES): Oc1nc(O)c2nc(O)[nH]c2n1
- approximate change in surviving CFU (log10) (Biolog plate: PM3, Biolog well: G3): 1.14

Structure (SMILES): C[C@H](N)C(=O)N[C@@H](CCC(N)=O)C(=O)O
- approximate change in surviving CFU (log10) (Biolog plate: PM3, Biolog well: H2): 0.0644

Structure (SMILES): C[C@H](N)C(=O)N[C@H](C(=O)O)[C@@H](C)O
- approximate change in surviving CFU (log10) (Biolog plate: PM3, Biolog well: H7): -0.0215

Structure (SMILES): NCC(=O)N[C@@H](CC(N)=O)C(=O)O
- approximate change in surviving CFU (log10) (Biolog plate: PM3, Biolog well: H8): 0.107

Structure (SMILES): NCC(=O)N[C@@H](CCC(=O)O)C(=O)O
- approximate change in surviving CFU (log10) (Biolog plate: PM3, Biolog well: H10): 0.472

Structure (SMILES): CSCC[C@H](N)C(=O)N[C@@H](C)C(=O)O
- approximate change in surviving CFU (log10) (Biolog plate: PM3, Biolog well: H12): 0.0214

Structure (SMILES): O=C(O)CCC(=O)O [Succinic Acid]
- approximate change in surviving CFU (log10) (Biolog plate: PM1, Biolog well: A5): 0.515

Structure (SMILES): OC[C@H]1O[C@H](O[C@H]2[C@H](O)[C@@H](O)[C@H](O)O[C@@H]2CO)[C@H](O)[C@@H](O)[C@@H]1O [Maltose]
- approximate change in surviving CFU (log10) (Biolog plate: PM1, Biolog well: C10): 1.57

Structure (SMILES): OC[C@H]1O[C@@H](O[C@H]2[C@H](O)[C@@H](O)[C@@H](O)O[C@@H]2CO)[C@H](O)[C@@H](O)[C@H]1O [a-D-Lactose]
- approximate change in surviving CFU (log10) (Biolog plate: PM1, Biolog well: D9): 1.05

Structure (SMILES): OC[C@H]1O[C@@H](O[C@@H]2[C@@H](CO)OC(O)(CO)[C@H]2O)[C@H](O)[C@@H](O)[C@H]1O (mixture of isomers) [Lactulose]
- approximate change in surviving CFU (log10) (Biolog plate: PM1, Biolog well: D10): 1.05

Structure (SMILES): OCC(O)C(O)C(O)CO (stereo not drawn) [Adonitol]
- approximate change in surviving CFU (log10) (Biolog plate: PM1, Biolog well: E9): 1.37

Structure (SMILES): Nc1ncnc2c1ncn2[C@H]1C[C@H](O)[C@@H](CO)O1 [2-Deoxy Adenosine]
- approximate change in surviving CFU (log10) (Biolog plate: PM1, Biolog well: E11): 1.37

Structure (SMILES): C[C@H](O)[C@@H](N)C(=O)O [D-Threonine]
- approximate change in surviving CFU (log10) (Biolog plate: PM1, Biolog well: F4): 0.901

Structure (SMILES): COC(=O)C(C)=O [Methyl Pyruvate]
- approximate change in surviving CFU (log10) (Biolog plate: PM1, Biolog well: G10): 0.0644

Structure (SMILES): O=C(O)C[C@@H](O)C(=O)O [D-Malic Acid]
- approximate change in surviving CFU (log10) (Biolog plate: PM1, Biolog well: G11): 1.05

Structure (SMILES): OC[C@H]1O[C@@H]2O[C@H]3[C@H](O)[C@@H](O)[C@@H](O[C@H]4[C@H](O)[C@@H](O)[C@@H](O[C@H]5[C@H](O)[C@@H](O)[C@@H](O[C@H]6[C@H](O)[C@@H](O)[C@@H](O[C@H]7[C@H](O)[C@@H](O)[C@@H](O[C@H]8[C@H](O)[C@@H](O)[C@@H](O[C@H]1[C@H](O)[C@H]2O)O[C@@H]8CO)O[C@@H]7CO)O[C@@H]6CO)O[C@@H]5CO)O[C@@H]4CO)O[C@@H]3CO [b-Cyclodextrin]
- approximate change in surviving CFU (log10) (Biolog plate: PM2, Biolog well: A4): 1.01

Structure (SMILES): N#C[C@H](O[C@@H]1O[C@H](CO[C@@H]2O[C@H](CO)[C@@H](O)[C@H](O)[C@H]2O)[C@@H](O)[C@H](O)[C@H]1O)c1ccccc1 [Amygdalin]
- approximate change in surviving CFU (log10) (Biolog plate: PM2, Biolog well: B4): 0.966

Structure (SMILES): C[C@@H](O)[C@H](O)[C@H](O)[C@@H](O)C=O [D-Fucose]
- approximate change in surviving CFU (log10) (Biolog plate: PM2, Biolog well: B11): -0.408

Structure (SMILES): CO[C@H]1O[C@H](CO)[C@@H](O)[C@H](O)[C@H]1O [a-Methyl-D-Glucoside]
- approximate change in surviving CFU (log10) (Biolog plate: PM2, Biolog well: C6): 1.2

Structure (SMILES): OC[C@@]12OC[C@@H](O1)[C@@H](O)[C@@H](O)[C@@H]2O [Sedoheptulosan]
- approximate change in surviving CFU (log10) (Biolog plate: PM2, Biolog well: D3): 0.451

Structure (SMILES): O=C(CO)[C@@H](O)[C@@H](O)[C@H](O)CO [D-Tagatose]
- approximate change in surviving CFU (log10) (Biolog plate: PM2, Biolog well: D6): 0.859

Structure (SMILES): CCCCCC(=O)O [Caproic Acid]
- approximate change in surviving CFU (log10) (Biolog plate: PM2, Biolog well: E2): -0.859

Structure (SMILES): O=C(O)c1ccccc1O [2-Hydroxy Benzoic Acid (Salicylic Acid)]
- approximate change in surviving CFU (log10) (Biolog plate: PM2, Biolog well: E6): -1.72

Structure (SMILES): COC(=O)[C@@H](C)O [D-Lactic Acid Methyl Ester]
- approximate change in surviving CFU (log10) (Biolog plate: PM2, Biolog well: F1): -0.15

Structure (SMILES): O=C1O[C@H](CO)[C@@H](O)[C@H]1O [D-Ribono-1,4-Lactone]
- approximate change in surviving CFU (log10) (Biolog plate: PM2, Biolog well: F7): 0.944
